Assay results reported in PubChem BioAssay (NCI).
About 79,000 compounds went through this panel and 15% of them were active in at least one assay; those are over-represented in the sample as a whole. Activity calls are given as the source filed them. Rule as the data show it: active = growth inhibition above about 70%; inactive = the rest.

Key:
[1] = NCI Yeast Anticancer Drug Screen. Data for the rad52 strain (AID 147);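 also: 0% = growth of vehicle-treated control cultures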; conditions: S. cerevisiae rad52 mutant growth inhibition, stronger effect = higher value
Procedure, shortened: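 Compounds are applied to a genetically defined yeast strain lacking normal DNA damage repair, and inhibition of growth is expressed relative to cultures given vehicle only.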

[2] = NCI Yeast Anticancer Drug Screen. Data for the rad50EPP+ strain (AID 151);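 also: 0% = growth of vehicle-treated control cultures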; conditions: S. cerevisiae rad50 mutant strain, stronger effect = higher value
Procedure, shortened: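 Compounds were applied to the rad50EPP+ yeast strain, which bears a defined DNA repair alteration, and growth inhibition was determined relative to vehicle-treated cultures.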

[3] = NCI Yeast Anticancer Drug Screen. Data for the mgt1 strain (AID 153); conditions: S. cerevisiae mgt1 mutant growth inhibition, stronger effect = higher value
Procedure, shortened: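 Strain: mgt1 yeast, one of a set carrying defined DNA damage repair or cell cycle control alterations. Compound-treated growth compared with vehicle.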

[4] = NCI Yeast Anticancer Drug Screen. Data for the rad50 strain (AID 155);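 also: 0% = growth of vehicle-only cultures of the same strain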; conditions: S. cerevisiae rad50 strain growth inhibition, stronger effect = higher value
Procedure, shortened: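 A DNA repair-deficient yeast mutant serves as the test organism; compound-induced growth inhibition is calculated against vehicle-treated cells.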

[5] = NCI Yeast Anticancer Drug Screen. Data for the mec2-1 strain (AID 157); conditions: S. cerevisiae mec2-1 strain, stronger effect = higher value
Procedure, shortened: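 Strain: mec2-1 (DNA repair/cell cycle alteration). Compound exposure, then growth measured; inhibition expressed relative to vehicle.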

[6] = NCI Yeast Anticancer Drug Screen. Data for the rad14 strain (AID 159);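 also: 0% = growth of vehicle-treated control cultures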; conditions: S. cerevisiae rad14 strain growth inhibition, stronger effect = higher value
Procedure, shortened: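 Vehicle-treated cultures served as the baseline for growth inhibition of a DNA repair-mutant yeast strain exposed to each compound.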

[7] = NCI Yeast Anticancer Drug Screen. Data for the sgs1 mgt1 strain (AID 161);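 also: 0% = growth of cultures given vehicle only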; conditions: S. cerevisiae sgs1 mgt1 strain, stronger effect = higher value
Procedure, shortened: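 Read-out: growth inhibition vs vehicle controls. Cells: mutant yeast strain deficient in DNA damage repair.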

[8] = NCI Yeast Anticancer Drug Screen. Data for the CLN2oe strain (AID 163);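 also: 0% = growth of vehicle-only control cultures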; conditions: S. cerevisiae CLN2oe strain, stronger effect = higher value
Procedure, shortened: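 Growth of a genetically modified yeast strain is measured after compound exposure and compared with cultures given vehicle alone.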

[9] = NCI Yeast Anticancer Drug Screen. Data for the cln2 rad14 strain (AID 165);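 also: 0% = growth equal to vehicle treated cultures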; conditions: S. cerevisiae cln2 rad14 strain, stronger effect = higher value
Procedure, shortened: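 Compounds are applied to the cln2 rad14 yeast strain, and growth is then compared with that of vehicle-treated cultures to give inhibition.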

[10] = NCI Yeast Anticancer Drug Screen. Data for the bub3 strain (AID 167); conditions: S. cerevisiae bub3 mutant strain, stronger effect = higher value
Procedure, shortened: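 Inhibition values come from growth of compound-treated mutant yeast normalised to vehicle-treated controls.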

[11] = NCI Yeast Anticancer Drug Screen. Data for the wt2 strain (AID 169);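 also: 0% = growth of vehicle-treated yeast cultures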; conditions: S. cerevisiae wt2 strain growth inhibition, stronger effect = higher value
Procedure, shortened: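 This strain belongs to a panel of yeast strains with defined genetic alterations in DNA damage repair or cell cycle control. Compounds are applied, and growth inhibition is measured against vehicle-treated cultures.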

[12] = NCI Yeast Anticancer Drug Screen. Data for the mlh1 strain (AID 171);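 also: 0% = growth of vehicle-treated control cultures of the same strain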; conditions: S. cerevisiae mlh1 strain growth inhibition, stronger effect = higher value
Procedure, shortened: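 Growth of the mutant yeast strain after compound exposure, expressed as inhibition relative to vehicle-only controls.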

[13] = NCI Yeast Anticancer Drug Screen. Data for the sgs1 strain (AID 173);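 also: 0% = growth of vehicle-only control cultures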; conditions: S. cerevisiae sgs1 mutant, stronger effect = higher value
Procedure, shortened: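 Growth of a yeast strain bearing a defined genetic alteration is measured after compound treatment. Inhibition is expressed relative to vehicle-only controls.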

[14] = NCI Yeast Anticancer Drug Screen. Data for the mlh1 rad18 strain (AID 175); conditions: S. cerevisiae mlh1 rad18 strain growth inhibition, stronger effect = higher value
Procedure, shortened: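 Read-out is yeast growth inhibition, calculated against vehicle-only controls. The compound was applied to a strain engineered with DNA damage repair alterations.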

[15] = NCI Yeast Anticancer Drug Screen. Data for the rad18 strain (AID 177); conditions: S. cerevisiae rad18 mutant growth inhibition, stronger effect = higher value
Procedure, shortened: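 Growth of the mutant yeast strain after compound exposure, normalised to vehicle-only cultures.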

[16] = NCI Yeast Anticancer Drug Screen. Data for the wt1 strain (AID 149);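 also: 0% = growth of vehicle-treated wt1 cultures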; conditions: S. cerevisiae wt1 strain (SPY 50644) growth inhibition, stronger effect = higher value
Procedure, shortened: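 Vehicle-normalised growth inhibition; strain wt1; compound exposure.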

[17] = at 5.0 µM (retest, dose inferred, filed as 0.5)
[18] = at 50.0 µM (retest, dose inferred, filed as 5.0)

Measured: growth inhibition

NC(=O)NC1C(c2ccccc2)=C1c1ccccc1
active: [1]; at 11.0 µM 71% | [1]; at 33.0 µM 94% | [1]; at 100.0 µM 95% | [2]; at 1.2 µM 74% | [2]; at 3.7 µM 73% | [2]; at 11.0 µM 89% | [2]; at 33.0 µM 96% | [2]; at 100.0 µM 95% | [4]; at 3.7 µM 70% | [4]; at 11.0 µM 84% | [4]; at 33.0 µM 93% | [4]; [18] 79% | [4]; at 50.0 µM 92% | [4]; at 100.0 µM 95% | [6]; at 11.0 µM 73% | [6]; at 33.0 µM 97% | [6]; at 100.0 µM 97% | [13]; at 100.0 µM 84%
inactive: [1]; at 1.2 µM 37% | [1]; at 3.7 µM 58% | [3]; at 1.2 µM 0% | [3]; at 3.7 µM -2% | [3]; at 11.0 µM 0% | [3]; at 33.0 µM -3% | [3]; at 100.0 µM 19% | [4]; at 1.2 µM 61% | [4]; [17] -19% | [5]; at 1.2 µM 0% | [5]; at 3.7 µM -1% | [5]; [17] -50% | [5]; at 11.0 µM 6% | [5]; at 33.0 µM 5% | [5]; [18] -36% | [5]; at 50.0 µM 13.2% | [5]; at 100.0 µM 27% | [6]; at 1.2 µM 51% | [6]; at 3.7 µM 58% | [7]; [17] -45% | [7]; [18] -10% | [7]; at 50.0 µM 17.4% | [8]; at 1.2 µM -3% | [8]; at 3.7 µM -3% | [8]; at 11.0 µM -3% | [8]; at 33.0 µM -5% | [8]; at 100.0 µM 30% | [9]; [17] -18% | [9]; [18] 62% | [9]; at 50.0 µM 38% | [10]; at 1.2 µM -1% | [10]; at 3.7 µM -6% | [10]; [17] -73% | [10]; at 11.0 µM -4% | [10]; at 33.0 µM -14% | [10]; [18] -68% | [10]; at 50.0 µM -28.7% | [10]; at 100.0 µM -10% | [11]; at 1.2 µM 13% | [11]; at 3.7 µM 20% | [11]; at 11.0 µM 45% | [11]; at 33.0 µM 53% | [11]; at 100.0 µM 48% | [12]; at 1.2 µM -7% | [12]; at 3.7 µM -4% | [12]; at 11.0 µM 14% | [12]; at 33.0 µM 17% | [12]; at 100.0 µM 51% | [13]; at 1.2 µM 8% | [13]; at 3.7 µM 5% | [13]; at 11.0 µM 44% | [13]; at 33.0 µM 56% | [14]; [17] -104% | [14]; [18] -38% | [14]; at 50.0 µM 44.7% | [15]; at 1.2 µM -7% | [15]; at 3.7 µM 3% | [15]; at 11.0 µM 34% | [15]; at 33.0 µM 38% | [15]; at 100.0 µM 38%

O=C(NCCCCN(CCCNC(=O)C(F)(F)F)Cc1ccccc1)C(F)(F)F
inactive: [1]; at 1.2 µM 30% | [1]; at 3.7 µM 36% | [1]; at 11.0 µM 31% | [1]; at 33.0 µM 33% | [1]; at 100.0 µM 35% | [16]; at 1.2 µM 5% | [16]; at 3.7 µM 9% | [16]; at 11.0 µM 4% | [16]; at 33.0 µM 6% | [16]; at 100.0 µM -10% | [3]; at 1.2 µM 22% | [3]; at 3.7 µM 33% | [3]; at 11.0 µM 32% | [3]; at 33.0 µM 26% | [3]; at 100.0 µM 7% | [5]; at 1.2 µM 14% | [5]; at 3.7 µM 11% | [5]; [17] 14% | [5]; at 11.0 µM 14% | [5]; at 33.0 µM 0% | [5]; at 50.0 µM -9.05% | [5]; at 100.0 µM -13% | [6]; at 1.2 µM 16% | [6]; at 3.7 µM 16% | [6]; at 11.0 µM 15% | [6]; at 33.0 µM 11% | [6]; at 100.0 µM -10% | [7]; [17] -19% | [7]; [18] -11% | [7]; at 50.0 µM -5.75% | [8]; at 1.2 µM 13% | [8]; at 3.7 µM 3% | [8]; at 11.0 µM 6% | [8]; at 33.0 µM 12% | [8]; at 100.0 µM -3% | [9]; [17] 14% | [9]; [18] 8% | [9]; at 50.0 µM 26.9% | [10]; at 1.2 µM 11% | [10]; at 3.7 µM 0% | [10]; [17] 7% | [10]; at 11.0 µM 0% | [10]; at 33.0 µM -7% | [10]; [18] 0% | [10]; at 50.0 µM -14% | [10]; at 100.0 µM 0% | [11]; at 1.2 µM -4% | [11]; at 3.7 µM -6% | [11]; at 11.0 µM 2% | [11]; at 33.0 µM -12% | [11]; at 100.0 µM -12% | [12]; at 1.2 µM 22% | [12]; at 3.7 µM 33% | [12]; at 11.0 µM 32% | [12]; at 33.0 µM 26% | [12]; at 100.0 µM 7% | [14]; [17] 19% | [14]; [18] 24% | [14]; at 50.0 µM -63% | [15]; at 1.2 µM 13% | [15]; at 3.7 µM 12% | [15]; at 11.0 µM 21% | [15]; at 33.0 µM 14% | [15]; at 100.0 µM -7%
active: [5]; [18] 75%
